Test results as given in the supplement of paper PMC10849652.
Targets with a hit are over-represented here; the source holds about 7,900 in all. About 0.6% of all pairs of compound and target were hits.

Key:
Assay in all cases: log2 fold change, soluble protein after heating vs DMSO (PISA); higher = thermal stabilisation; K562 cells, 10 uM, 30 min; active = over 0.2 and 3.5 SD of the protein, either way, in both replicates (recomputed)
[1] = compound: CC[C@@H]1C(=O)N(C)c2cnc(Nc3ccc(C(=O)NC4CCN(C)CC4)cc3OC)nc2N1C1CCCC1
Outline: (§1)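 Soluble protein was quantified by TMTpro 16plex LC-MS/MS after channel sums were equalised. It was obtained as the supernatant after 21,000xg for 90 min from pooled aliquots of K562 cells (2×10^6 cells/mL, 10 μM compound, 30 min) heated for 3 min across 48°C-58°C and extracted in PBS with 0.5% NP-40 at 4°C. Thermal stability values are relative to control samples and come from duplicates. They are given as log2 fold changes.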

[2] = compound: CC[C@@H]1C(=O)N(C)c2cnc(Nc3ccc(C(=O)N[C@H]4CC[C@H](N5CCN(CC6CC6)CC5)CC4)cc3OC)nc2N1C(C)C [volasertib]
Outline: as §1

[3] = compound: CC[C@H](C)N1C=C(C2=C(C=C(C=C21)C3=CN=C(C=C3)N4CCNCC4)C(=O)NCC5=C(C=C(NC5=O)C)C)C
Outline: as §1

[4] = compound: CC[C@H](C)[C@@H](C(=O)N[C@@H]([C@@H](C)O)C(=O)N[C@@H](CC(C)C)C(=O)[C@]1(CO1)C)NC(=O)[C@H]([C@@H](C)CC)N(C)C(=O)C [epoxomicin]
Outline: as §1

[5] = compound: CCn1c(C(=O)N(C2CC2)C2CC2)cc2c3c(ncn3C)c(Nc3cc(C)n(C)n3)nc21
Outline: as §1

[6] = compound: CCn1cc(-c2ccnc3[nH]c(-c4cccc(CN(C)C)c4)cc23)c(-c2ccc(NC(=O)N(C)C)cc2)n1
Outline: as §1

[7] = compound: CN(C)CC(=O)Nc1ccc2[nH]c(=O)c3ccccc3c2c1
Outline: as §1

[8] = compound: CN(CCOC1=CC=C(C=C1)C[C@H]2C(=O)NC(=O)S2)C3=CC=CC=N3 (racemic) [rosiglitazone]
Outline: as §1

[9] = compound: CN1C2=C(C3=C1C(=O)N(N=C3)CC4=CC(=CC=C4)N)SC(=C2)S(=O)C
Outline: as §1

[10] = compound: CN1CCC(CNc2ccc3ncc(-c4cccc(OC(F)(F)F)c4)n3n2)CC1
Outline: as §1

[11] = compound: CN1CCN(CCOc2cc(OC3CCOCC3)c3c(Nc4c(Cl)ccc5c4OCO5)ncnc3c2)CC1 [saracatinib]
Outline: as §1

[12] = compound: CN1CCN(c2nc(C3=C(c4c[nH]c5ccccc45)C(=O)NC3=O)c3ccccc3n2)CC1 [sotrastaurin]
Outline: as §1

[13] = compound: CN1CC[C@H](c2c(O)cc(O)c3c(=O)cc(-c4ccccc4Cl)oc23)[C@H](O)C1 [alvocidib]
Outline: as §1

[14] = compound: CN1CCc2c(c3ccccc3n2Cc2ccc(C(=O)NO)cc2)C1 [Tubastatin A]
Outline: as §1

[15] = compound: CNC(=O)C1=CC=CC=C1NC2=NC(=NC=C2Cl)NC3=C(C=C(C=C3)N4CCOCC4)OC
Outline: as §1

[16] = compound: CNC(=O)c1ccc(Nc2ncc(C(F)(F)F)c(NCc3nccnc3N(C)S(C)(=O)=O)n2)cc1 [defactinib]
Outline: as §1

[17] = compound: CNCc1ccc(-c2[nH]c3cc(F)cc4c3c2CCNC4=O)cc1 [rucaparib]
Outline: as §1

[18] = compound: CNc1nc(-c2ccc3c(N)n[nH]c3c2)cc(N2C[C@@H](C(=O)NC3CCCCC3)CC[C@H]2C)n1
Outline: as §1

[19] = compound: COC(=O)N[C@@H](C)CNc1nccc(-c2cn(C(C)C)nc2-c2cc(Cl)cc(NS(C)(=O)=O)c2F)n1 [encorafenib]
Outline: as §1

[20] = compound: COC(=O)[C@H](CCSC)NC(=O)C1=C(C=C(C=C1)NC[C@H](CS)N)C2=CC=CC=C2
Outline: as §1

Measured: log2 fold change

MAP4 (UniProt P27816)
UniProt P27816, sequence (P27816 whole entry, looked up): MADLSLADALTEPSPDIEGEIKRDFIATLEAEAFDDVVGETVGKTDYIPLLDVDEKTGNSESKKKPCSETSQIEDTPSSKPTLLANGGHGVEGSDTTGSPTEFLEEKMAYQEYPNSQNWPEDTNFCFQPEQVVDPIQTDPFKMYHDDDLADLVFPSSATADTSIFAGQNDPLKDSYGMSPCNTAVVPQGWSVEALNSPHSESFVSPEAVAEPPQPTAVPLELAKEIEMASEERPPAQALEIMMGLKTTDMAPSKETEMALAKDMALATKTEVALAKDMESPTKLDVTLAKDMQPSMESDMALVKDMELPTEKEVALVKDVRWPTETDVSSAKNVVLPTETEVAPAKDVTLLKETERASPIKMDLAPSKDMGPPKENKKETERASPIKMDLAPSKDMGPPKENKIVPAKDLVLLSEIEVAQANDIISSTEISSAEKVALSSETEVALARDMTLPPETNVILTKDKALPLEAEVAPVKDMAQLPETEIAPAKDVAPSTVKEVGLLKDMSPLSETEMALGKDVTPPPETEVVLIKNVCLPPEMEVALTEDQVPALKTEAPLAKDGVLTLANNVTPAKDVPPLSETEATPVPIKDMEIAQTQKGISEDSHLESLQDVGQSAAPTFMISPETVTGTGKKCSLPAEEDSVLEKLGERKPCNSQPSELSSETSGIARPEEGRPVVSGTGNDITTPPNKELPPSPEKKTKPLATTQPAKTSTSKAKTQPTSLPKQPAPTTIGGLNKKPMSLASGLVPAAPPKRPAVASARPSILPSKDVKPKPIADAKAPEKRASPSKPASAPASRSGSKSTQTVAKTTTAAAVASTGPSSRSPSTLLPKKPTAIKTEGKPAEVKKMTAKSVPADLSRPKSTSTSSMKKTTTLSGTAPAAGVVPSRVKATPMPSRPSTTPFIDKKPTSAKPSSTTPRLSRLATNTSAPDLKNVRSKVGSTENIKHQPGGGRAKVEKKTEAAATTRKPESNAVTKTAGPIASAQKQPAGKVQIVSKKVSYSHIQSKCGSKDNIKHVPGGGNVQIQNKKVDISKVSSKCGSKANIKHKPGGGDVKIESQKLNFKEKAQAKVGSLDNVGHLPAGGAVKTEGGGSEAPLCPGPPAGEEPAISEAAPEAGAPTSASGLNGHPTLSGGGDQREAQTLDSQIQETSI
inactive: [1] 0.011 | [2] 0.049 | [3] -0.041 | [4] -0.003 | [5] 0.018 | [6] -0.002 | [7] -0.03 | [8] -0.021 | [9] -0.004 | [10] 0.037 | [11] 0.017 | [12] 0.019 | [13] 0.042 | [14] -0.029 | [15] -0.014 | [16] 0.016 | [17] 0.009 | [18] -0.029 | [19] -0.001 | [20] 0.031

MAPK8 isoform 3 (UniProt P45983)
active: [15] 0.942
inactive: [1] -0.112 | [2] -0.249 | [3] 0.003 | [4] 0.117 | [5] -0.036 | [6] 0.006 | [7] 0.004 | [8] 0.095 | [9] 0.013 | [10] -0.054 | [11] -0.006 | [12] 0.052 | [13] 0.087 | [14] 0.009 | [16] -0.009 | [17] 0.031 | [18] -0.07 | [19] 0.029 | [20] -0.029

KIF1B isoform 4 (UniProt O60333)
UniProt O60333, sequence (O60333 whole entry, looked up): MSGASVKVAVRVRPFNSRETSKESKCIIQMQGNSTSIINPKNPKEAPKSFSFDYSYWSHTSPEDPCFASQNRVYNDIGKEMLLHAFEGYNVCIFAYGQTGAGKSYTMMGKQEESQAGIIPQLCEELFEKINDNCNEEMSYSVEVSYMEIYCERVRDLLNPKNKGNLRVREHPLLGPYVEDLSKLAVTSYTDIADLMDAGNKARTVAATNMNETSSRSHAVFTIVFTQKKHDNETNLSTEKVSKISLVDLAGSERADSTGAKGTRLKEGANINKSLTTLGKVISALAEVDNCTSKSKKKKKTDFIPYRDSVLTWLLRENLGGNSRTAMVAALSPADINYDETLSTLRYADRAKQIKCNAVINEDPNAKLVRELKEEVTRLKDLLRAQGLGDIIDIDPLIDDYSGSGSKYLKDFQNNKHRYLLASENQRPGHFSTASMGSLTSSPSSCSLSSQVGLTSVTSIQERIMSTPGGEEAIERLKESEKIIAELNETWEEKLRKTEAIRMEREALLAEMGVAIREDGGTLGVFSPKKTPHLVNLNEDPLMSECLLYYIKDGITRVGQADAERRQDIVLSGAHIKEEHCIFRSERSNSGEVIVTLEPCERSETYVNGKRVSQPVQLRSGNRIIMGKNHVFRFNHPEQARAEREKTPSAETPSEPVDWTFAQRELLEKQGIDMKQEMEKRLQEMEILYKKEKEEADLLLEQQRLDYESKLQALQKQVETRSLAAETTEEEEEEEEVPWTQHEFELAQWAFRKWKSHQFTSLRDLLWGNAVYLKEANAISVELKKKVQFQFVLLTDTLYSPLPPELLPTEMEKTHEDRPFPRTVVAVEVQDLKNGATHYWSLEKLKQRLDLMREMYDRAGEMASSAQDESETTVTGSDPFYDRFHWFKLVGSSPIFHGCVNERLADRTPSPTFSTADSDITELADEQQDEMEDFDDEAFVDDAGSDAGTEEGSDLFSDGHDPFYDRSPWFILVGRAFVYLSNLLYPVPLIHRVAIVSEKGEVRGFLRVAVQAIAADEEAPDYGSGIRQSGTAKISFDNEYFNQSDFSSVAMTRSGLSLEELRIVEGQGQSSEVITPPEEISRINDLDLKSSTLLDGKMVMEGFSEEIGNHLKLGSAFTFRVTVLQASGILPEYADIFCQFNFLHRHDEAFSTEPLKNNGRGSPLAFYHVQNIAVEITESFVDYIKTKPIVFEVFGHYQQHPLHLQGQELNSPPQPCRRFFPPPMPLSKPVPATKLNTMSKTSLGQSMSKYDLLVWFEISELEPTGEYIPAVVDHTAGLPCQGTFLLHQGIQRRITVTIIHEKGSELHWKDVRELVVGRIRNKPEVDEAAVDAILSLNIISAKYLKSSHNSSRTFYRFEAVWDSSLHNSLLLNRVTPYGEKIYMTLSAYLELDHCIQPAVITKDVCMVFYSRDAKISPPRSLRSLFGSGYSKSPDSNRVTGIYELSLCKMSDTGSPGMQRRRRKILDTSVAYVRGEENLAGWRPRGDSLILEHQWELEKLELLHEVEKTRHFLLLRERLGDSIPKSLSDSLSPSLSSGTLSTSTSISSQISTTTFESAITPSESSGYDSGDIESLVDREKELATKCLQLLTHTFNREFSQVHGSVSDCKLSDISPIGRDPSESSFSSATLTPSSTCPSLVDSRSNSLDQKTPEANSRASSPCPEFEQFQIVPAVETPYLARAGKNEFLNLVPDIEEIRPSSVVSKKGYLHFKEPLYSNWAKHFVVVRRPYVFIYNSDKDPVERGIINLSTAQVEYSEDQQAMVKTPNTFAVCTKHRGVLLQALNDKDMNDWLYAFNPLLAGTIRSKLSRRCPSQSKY
active: [10] -0.299
inactive: [1] -0.042 | [2] -0.11 | [3] 0.052 | [4] 0.039 | [5] -0.015 | [6] -0.005 | [7] 0.123 | [8] 0.059 | [9] -0.001 | [11] -0.033 | [12] -0.014 | [13] -0.018 | [14] 0.025 | [15] 0.016 | [16] -0.004 | [17] -0.006 | [18] -0.097 | [19] 0.023 | [20] -0.016

METTL18 (UniProt O95568)
inactive: [1] 0.02 | [2] -0.159 | [3] 0.032 | [4] -0.058 | [5] 0.08 | [6] 0 | [7] 0.006 | [8] 0.062 | [9] 0.005 | [10] 0.015 | [11] 0.024 | [12] 0.066 | [13] -0.056 | [14] -0.037 | [15] -0.042 | [16] -0.021 | [17] -0.041 | [18] -0.031 | [19] 0.108 | [20] -0.176

LAMP2 isoform 2 (UniProt P13473)
UniProt P13473, sequence (P13473 whole entry, looked up): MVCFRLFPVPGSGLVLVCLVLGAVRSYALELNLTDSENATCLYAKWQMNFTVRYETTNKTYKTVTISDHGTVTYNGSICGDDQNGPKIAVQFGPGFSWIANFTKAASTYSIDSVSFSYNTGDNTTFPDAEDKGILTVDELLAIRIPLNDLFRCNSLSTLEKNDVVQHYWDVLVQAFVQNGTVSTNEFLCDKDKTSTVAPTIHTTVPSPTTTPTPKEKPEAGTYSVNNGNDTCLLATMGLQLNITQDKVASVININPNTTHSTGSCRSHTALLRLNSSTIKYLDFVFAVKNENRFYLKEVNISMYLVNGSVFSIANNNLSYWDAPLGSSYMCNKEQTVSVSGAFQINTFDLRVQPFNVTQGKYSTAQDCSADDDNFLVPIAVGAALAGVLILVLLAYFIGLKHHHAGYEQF
inactive: [1] -0.137 | [2] -0.081 | [3] -0.078 | [4] -0.016 | [5] 0.028 | [6] -0.01 | [7] 0.012 | [8] -0.035 | [9] -0.112 | [11] 0.24 | [13] -0.026 | [14] 0.021 | [15] 0.027 | [16] 0.078 | [17] 0.024 | [18] -0.192 | [19] 0.043 | [20] -0.017
active: [10] -0.485

INPP1 (UniProt P49441)
inactive: [1] 0.011 | [2] -0.042 | [3] 0.028 | [4] 0.052 | [5] 0.005 | [6] -0.011 | [7] -0.047 | [8] 0.002 | [9] 0.014 | [11] 0.071 | [12] 0 | [13] -0.011 | [14] 0.061 | [15] 0.044 | [16] -0.032 | [17] -0.029 | [18] 0.048 | [19] 0.038 | [20] -0.038
active: [10] -0.296

MIEF1 (UniProt Q9NQG6)
UniProt Q9NQG6, sequence (Q9NQG6 whole entry, looked up): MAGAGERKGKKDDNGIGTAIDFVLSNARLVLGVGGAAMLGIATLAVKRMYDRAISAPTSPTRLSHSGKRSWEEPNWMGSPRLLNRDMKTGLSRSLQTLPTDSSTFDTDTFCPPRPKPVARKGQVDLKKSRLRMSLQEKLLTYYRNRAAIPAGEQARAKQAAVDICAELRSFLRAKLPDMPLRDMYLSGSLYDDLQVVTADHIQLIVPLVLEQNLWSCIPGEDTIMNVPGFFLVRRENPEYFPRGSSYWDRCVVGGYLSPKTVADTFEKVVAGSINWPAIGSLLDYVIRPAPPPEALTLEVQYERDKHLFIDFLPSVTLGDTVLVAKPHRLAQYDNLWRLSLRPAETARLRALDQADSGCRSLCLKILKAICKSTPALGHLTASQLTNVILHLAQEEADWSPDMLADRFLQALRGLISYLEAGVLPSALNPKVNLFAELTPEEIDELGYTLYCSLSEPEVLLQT
inactive: [1] -0.053 | [2] -0.098 | [3] 0.031 | [4] 0.073 | [5] 0.019 | [6] 0.019 | [7] 0.054 | [8] 0.041 | [9] -0.018 | [11] -0.016 | [12] -0.042 | [13] -0.031 | [14] -0.024 | [15] -0.002 | [16] 0.014 | [17] -0.009 | [18] -0.088 | [19] 0.023 | [20] -0.018
active: [10] -0.546

KPNB1 (UniProt Q14974)
UniProt Q14974, sequence (Q14974 whole entry, looked up): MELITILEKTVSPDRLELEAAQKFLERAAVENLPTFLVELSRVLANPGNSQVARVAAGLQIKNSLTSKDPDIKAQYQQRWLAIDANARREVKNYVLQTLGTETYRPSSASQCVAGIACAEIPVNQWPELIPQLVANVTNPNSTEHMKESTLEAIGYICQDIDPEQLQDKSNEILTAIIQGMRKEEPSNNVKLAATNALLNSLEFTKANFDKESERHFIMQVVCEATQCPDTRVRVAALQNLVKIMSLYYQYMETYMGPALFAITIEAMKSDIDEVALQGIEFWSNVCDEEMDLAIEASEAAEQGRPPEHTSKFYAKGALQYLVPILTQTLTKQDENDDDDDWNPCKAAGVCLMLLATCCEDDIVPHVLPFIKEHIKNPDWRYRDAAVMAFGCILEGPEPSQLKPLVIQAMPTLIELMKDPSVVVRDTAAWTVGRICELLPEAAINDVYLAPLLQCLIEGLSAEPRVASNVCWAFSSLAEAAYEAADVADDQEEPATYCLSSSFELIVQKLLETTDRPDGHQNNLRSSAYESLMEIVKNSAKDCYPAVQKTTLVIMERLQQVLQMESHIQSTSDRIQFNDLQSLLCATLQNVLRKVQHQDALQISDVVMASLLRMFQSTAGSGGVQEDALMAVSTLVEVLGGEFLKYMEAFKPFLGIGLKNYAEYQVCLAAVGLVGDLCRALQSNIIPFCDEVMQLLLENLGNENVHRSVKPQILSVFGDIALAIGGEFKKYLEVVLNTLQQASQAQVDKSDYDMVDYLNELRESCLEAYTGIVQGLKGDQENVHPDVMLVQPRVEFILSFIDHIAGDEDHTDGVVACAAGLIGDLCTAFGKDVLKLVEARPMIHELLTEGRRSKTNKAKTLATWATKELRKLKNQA
active: [2] -0.432
inactive: [1] -0.105 | [3] 0.04 | [4] 0.04 | [5] 0.009 | [6] 0.016 | [7] 0.048 | [8] 0.027 | [9] 0.102 | [10] -0.212 | [11] -0.076 | [12] -0.21 | [13] -0.01 | [14] 0.031 | [15] 0.043 | [16] -0.039 | [17] 0.126 | [18] 0.032 | [19] 0.201 | [20] -0.063

MCOLN3 (UniProt Q8TDD5)
inactive: [1] 0.094 | [2] -0.136 | [3] -0.071 | [5] -0.132 | [6] 0.027 | [8] 0.128 | [10] -0.084 | [14] -0.001 | [15] -0.141 | [17] -0.275 | [19] -0.026

ING5 (UniProt Q8WYH8)
active: [1] -0.561 | [2] -1.47
inactive: [5] -0.046 | [13] 0.034 | [14] 0.192 | [15] -0.147 | [17] 0.129 | [19] -0.078

MED22 (UniProt Q15528)
UniProt Q15528, sequence (Q15528 whole entry, looked up): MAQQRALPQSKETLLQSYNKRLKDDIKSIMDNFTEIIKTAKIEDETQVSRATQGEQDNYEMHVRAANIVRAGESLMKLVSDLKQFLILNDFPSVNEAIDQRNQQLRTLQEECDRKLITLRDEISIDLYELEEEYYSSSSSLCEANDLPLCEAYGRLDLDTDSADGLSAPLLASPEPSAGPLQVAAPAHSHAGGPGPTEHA
inactive: [1] 0.133 | [3] 0.097 | [4] 0.02 | [5] 0.134 | [7] -0.019 | [8] 0.076 | [9] -0.043 | [11] -0.089 | [12] -0.007 | [13] -0.055 | [14] 0.332 | [15] -0.051 | [16] -0.043 | [17] 0.021 | [18] 0.044 | [19] 0.12 | [20] 0.097
